Assay outcomes (PubChem)
Shown are actives, neighbours in structure and some others; about 19% of the full set was active somewhere.
TDP1 cell CPT – DT40-hTDP1 cell growth loss with CPT; chicken DT40 Tdp1-/-;hTDP1 cells + 20 nM CPT, ATP luminescence, 48 h; Potency, µM (doses to about 46.2 µM), inactives show at the top dose activity change, negative = growth inhibition, hits mostly inhibitors; 12% of 420,000 active; AID 686979; note: potency is the fitted concentration of half-maximal effect; nearly all actives have a fitted effect of over 55% in size
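Cell growth measured by CellTiter-Glo luminescence after a minimum 48 h, 37 C compound exposure with 20 nM CPT in Tdp1-knockout DT40 cells stably expressing hTDP1, seeded 400/well; qHTS titration format.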
HT1080-NT tox – kills 2HG-producing HT-1080-NT fibrosarcoma cells | HT-1080-NT fibrosarcoma viability, CellTiter-Glo ATP luminescence, 48 h | Potency, µM (series often up to 46.1 µM), for the others: top-dose activity, negative = less viability, actives largely listed as cytotoxic | 1.6% of 360,000 active;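 note: NT is the 2HG producing partner of a matched IDH1 knockdown line; potency is the fitted concentration of half-maximal effect; 0% = DMSO-treated cells and -100% = media-only wells without cells; nearly all actives have a fitted effect of over 55% in size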
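Luminescent CellTiter-Glo readout after 48 hours of compound exposure at 37 degrees C defined viability of HT-1080-NT cells. Activity was normalized to DMSO wells and cell-free media wells; concentration-response curves were fitted and assigned curve classes.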
DT40 TDP1 no CPT – qHTS for Inhibitors of human tyrosyl-DNA phosphodiesterase 1 (TDP1): qHTS in cells in absence of CPT | 15% of 420,000 active | AID 686978, 2013 | Potency, µM (doses to about 46.2 µM), inactives show at the top dose activity change, negative = growth inhibition, hits mostly inhibitors | DT40 Tdp1-/- hTDP1 cells, no CPT, ATP luminescence, 48 h; note: potency is the fitted concentration of half-maximal effect; nearly all actives have a fitted effect of over 55% in size
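Camptothecin absent (DMSO only). Human TDP1-complemented DT40 knockout cells, 400 cells/well, 37 °C for minimum 48 hr; ATP measured via CellTiter-Glo, 30 min dark incubation, luminescence.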
HT1080 IDH1KD tx – HT-1080 IDH1 knockdown cell toxicity (counter line) | HT-1080 IDH1 knockdown viability, ATP luminescence, 48 h | Potency, µM (doses to about 46.1 µM), inactives show at the top dose activity, negative = toxicity, most hits filed as cytotoxic | 2% of 360,000 active;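 note: potency is the fitted concentration of half-maximal effect; 0% = DMSO wells and -100% = cell-free medium wells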
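Assay cells: HT-1080 with IDH1 knockdown, 750 per well, RPMI/5% FBS. Exposure: 48 h at 37 °C following 2 h pre-incubation. Read: CellTiter-Glo luminescence; fitted concentration-response, curve class assigned.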
IL-1B inflam inh – blocks inflammasome-driven IL-1 beta release; activity change, % at 57.5 µM; THP-1 LPS/ATP IL-1B secretion, AlphaLISA, 16 h; hits give low values; 4.7% of 360,000 active; AID 743279; in the data active = activity change below about -50%; inconclusive = mostly about -30% to -49%
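THP-1 cells pretreated 1 hr with compounds (up to 57.5 uM final), then stimulated with LPS (250 ng/mL final) plus ATP (1.25 mM final); secreted IL-1B measured by AlphaLISA after 16 hr, decreased signal indicating inhibition.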
An asterisk follows results filed as active. Unless noted, calls come from the whole dose curve; as a rule, active = well fitted curve in the direction sought with a large enough effect; inconclusive = small, poorly fitted or top-dose-only effect, or another doubt; inactive = no such curve, though single readings can be large; an effect the other way counts as inactive or inconclusive. Unless noted, % is set by controls: 0 for no effect and ±100 for the full control effect.

For COc1ccc(C(C)=O)cc1COc1ccccc1[N+](=O)[O-] the results were TDP1 cell CPT -11.8%, HT1080-NT tox 1.5%, DT40 TDP1 no CPT -1.3%, HT1080 IDH1KD tx -14.9% and IL-1B inflam inh -8.2.
For CCNC(=S)N/N=C/c1ccc(OCC(=O)Nc2ccc(OC)cc2)c(OC)c1 the results were TDP1 cell CPT inconclusive, HT1080-NT tox -16.3%, DT40 TDP1 no CPT inconclusive, HT1080 IDH1KD tx 0.4% and IL-1B inflam inh -1.8.
Nc1c(N(CCO)C(=O)c2ccccc2OCc2ccccc2Cl)c(=O)[nH]c(=O)n1Cc1ccccc1 was read as TDP1 cell CPT -28.7%, HT1080-NT tox 1.7%, DT40 TDP1 no CPT -29.7%, HT1080 IDH1KD tx 9.8% and IL-1B inflam inh -8.9.
O=C(CSc1nc2ccccc2c(=O)n1-c1ccccc1F)NC1CCS(=O)(=O)C1 (configuration not stated) was read as TDP1 cell CPT -6.1%, HT1080-NT tox 7.7%, DT40 TDP1 no CPT 2.1%, HT1080 IDH1KD tx 5.5% and IL-1B inflam inh -7.3.
For O=C(Nc1cccc(-n2cccn2)c1)C1CCCN(Cc2cc3ccccc3[nH]2)C1 (configuration not stated) the results were TDP1 cell CPT 16.4µM*, HT1080-NT tox inconclusive, DT40 TDP1 no CPT inconclusive, HT1080 IDH1KD tx inconclusive and IL-1B inflam inh -59.7*.
`Cc1nnc(SCC(=O)c2cc(C)n(-c3ccc4c(c3)OCO4)c2C)s1` gave TDP1 cell CPT 25.9µM*, HT1080-NT tox -29.6%, DT40 TDP1 no CPT 23.1µM*, HT1080 IDH1KD tx -23.0% and IL-1B inflam inh -77.3*.
`CCCCCNC(=O)C(c1ccc(C(F)(F)F)cc1)n1c(=O)c(-c2ccco2)nc2ccccc21` (configuration not stated) gave TDP1 cell CPT inconclusive, HT1080-NT tox inconclusive, DT40 TDP1 no CPT 18.4µM*, HT1080 IDH1KD tx -24.0% and IL-1B inflam inh 59.2.
Cc1cc(C)cc(-n2c(SCC(=O)Nc3cccc(S(=O)(=O)NC4=NCCCCC4)c3)nc3ccccc3c2=O)c1 was read as TDP1 cell CPT 18.4µM*, HT1080-NT tox inconclusive, DT40 TDP1 no CPT inconclusive, HT1080 IDH1KD tx 9.0% and IL-1B inflam inh -21.1.
`COC(=O)c1cc(O)cc(OC)c1C(=O)c1c(O)cc(C)cc1O` gave TDP1 cell CPT inconclusive, HT1080-NT tox -3.7%, DT40 TDP1 no CPT inconclusive, HT1080 IDH1KD tx -7.9% and IL-1B inflam inh 8.5.
N#C/C(=C(/O)CN1CCN(c2ccccc2F)CC1)c1nc(-c2ccc(Cl)cc2)cs1 was read as TDP1 cell CPT 20.6µM*, HT1080-NT tox 0.0%, DT40 TDP1 no CPT inconclusive, HT1080 IDH1KD tx 0.0% and IL-1B inflam inh -11.4.
Cc1ccc(SCC(=O)Nc2ccc(N3CCN(C)CC3)c(F)c2)cc1 was read as TDP1 cell CPT inconclusive, HT1080-NT tox -2.3%, DT40 TDP1 no CPT 20.6µM*, HT1080 IDH1KD tx -14.3% and IL-1B inflam inh 10.9.
For Cc1ccc(Cl)cc1N1CCN(C(=O)c2cnn(C)c2C2CCN(C(=O)OC(C)(C)C)CC2)CC1 the results were TDP1 cell CPT 6.51µM* and DT40 TDP1 no CPT 5.8µM*.
For COC(=O)[C@]1(Cc2ccccc2)N[C@H](CN(C)S(=O)(=O)c2ccc(C)cc2)[C@@H]2C(=O)N(Cc3ccccc3)C(=O)[C@@H]21 the results were TDP1 cell CPT inconclusive, HT1080-NT tox 0.5%, DT40 TDP1 no CPT -29.2%, HT1080 IDH1KD tx -1.3% and IL-1B inflam inh -26.5.
`Cc1cc(C)cc(-n2cc(C(=O)O)c(=O)cc2C)c1` gave TDP1 cell CPT -2.1%, HT1080-NT tox 8.4%, DT40 TDP1 no CPT -22.6%, HT1080 IDH1KD tx 2.7% and IL-1B inflam inh -7.9.
Screening CC1CC(=O)N(CC(=O)NCc2ccc(F)cc2)c2ccccc2S1(=O)=O (configuration not stated) returned TDP1 cell CPT 10.6%, HT1080-NT tox -0.3%, DT40 TDP1 no CPT 0.3%, HT1080 IDH1KD tx 9.7% and IL-1B inflam inh 4.1.
`CCN(CC)CCNC(CC(=O)Nc1ccc(Cl)cc1Cl)C(=O)O` (configuration not stated) gave TDP1 cell CPT 25.8%, HT1080-NT tox 1.2%, DT40 TDP1 no CPT -6.1%, HT1080 IDH1KD tx -1.2% and IL-1B inflam inh -12.1.
For N#CC1=C(N)N(c2ccccc2)C(c2ccco2)C1(C#N)C#N (configuration not stated) the results were TDP1 cell CPT inconclusive, HT1080-NT tox -12.4%, DT40 TDP1 no CPT inconclusive, HT1080 IDH1KD tx inconclusive and IL-1B inflam inh -29.3.
Screening CC(=O)c1ccc2c(c1)OCCOCCOc1ccccc1OCCOCCO2 returned TDP1 cell CPT 18.4µM*, HT1080-NT tox -15.2%, DT40 TDP1 no CPT 23.1µM*, HT1080 IDH1KD tx -4.1% and IL-1B inflam inh -15.0.
`COc1ccc(CC(=O)Nc2nc(C)cs2)cc1` gave TDP1 cell CPT 7.4%, HT1080-NT tox 17.8%, DT40 TDP1 no CPT 12.4%, HT1080 IDH1KD tx 6.7% and IL-1B inflam inh 5.3.
For CCOC(=O)c1ccc(NC(=O)CNNC(=O)COc2ccccc2C)cc1 the results were TDP1 cell CPT -27.5%, HT1080-NT tox -3.4%, DT40 TDP1 no CPT inconclusive, HT1080 IDH1KD tx 3.3% and IL-1B inflam inh -22.2.
Screening CC(=O)/C=C/c1ccccc1Oc1c(F)c(F)nc(F)c1F returned TDP1 cell CPT inconclusive, HT1080-NT tox inconclusive, DT40 TDP1 no CPT 25.9µM*, HT1080 IDH1KD tx inconclusive and IL-1B inflam inh -27.4.
C=CCN([C@@H](CC(C)C)C(=O)OC)S(=O)(=O)N(CC=C)[C@@H](CC(C)C)C(=O)OC was read as TDP1 cell CPT inconclusive, HT1080-NT tox 7.6%, DT40 TDP1 no CPT 17.8µM*, HT1080 IDH1KD tx -6.6% and IL-1B inflam inh 36.4.
COc1cccc(-c2nc(-c3ccc4c(c3)NC(=O)CO4)cs2)c1 was read as TDP1 cell CPT 8.2µM*, HT1080-NT tox -4.2%, DT40 TDP1 no CPT 5.17µM*, HT1080 IDH1KD tx -13.7% and IL-1B inflam inh inconclusive.
Cc1nc2cnc(N3CCOCC3)nc2n(Cc2ccc(F)cc2)c1=O was read as TDP1 cell CPT 3.3% and DT40 TDP1 no CPT 16.8%.
For Cn1c(=O)oc2cc(S(=O)(=O)NC(Cc3ccccc3)C(=O)NCc3ccccc3Cl)ccc21 (configuration not stated) the results were TDP1 cell CPT -20.1% and DT40 TDP1 no CPT -12.8%.
CC(C)NC(=O)COC(=O)c1ccccc1OCC(=O)Nc1ccc(Br)cc1 was read as TDP1 cell CPT -56.7%, HT1080-NT tox -24.0%, DT40 TDP1 no CPT -3.5% and HT1080 IDH1KD tx -9.6%.
`COC(=O)c1cc(OC)c(OC)cc1NC(=O)c1c(-c2ccccc2Cl)noc1C` gave TDP1 cell CPT 18.4µM*, HT1080-NT tox 1.7%, DT40 TDP1 no CPT 13µM*, HT1080 IDH1KD tx 1.9% and IL-1B inflam inh 6.6.
`CCn1c2ccccc2c2cc(NC(=O)CSc3nnc(-c4ccccc4)o3)ccc21` gave TDP1 cell CPT 9.2µM*, HT1080-NT tox inconclusive, DT40 TDP1 no CPT 20.6µM*, HT1080 IDH1KD tx 20.6µM* and IL-1B inflam inh inconclusive.
